Screening results: PubChem, Broad Institute
YB-1 expression: inhibitors of YB-1 gene expression, primary screen, cell-based, fluorescence; actives 0.37% (n = 30,000); U2OS, qRT-PCR YB-1 vs CDIP delta delta Cp, 16 h; active compounds read high; zero = DMSO, each unit about twofold; delta delta Cp (YB-1 minus CDIP) (no concentration beside the values);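 active means delta delta Cp rounded down to an integer at or above 3, about 3 SD of DMSO wells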;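 further: higher means less YB-1 transcript or more CDIP transcript relative to DMSO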
ROS inducer: ROS inducers in U2OS cancer cells, primary screen, cell-based, H2DCF-DA fluorescence; U2OS ROS induction; ROS induction (% of piperlongumine), % at 10 µM; actives 2% (n = 46,000); AID 624156, 2012; in the data active means ROS induction above about 79%, passing the limit was not always enough;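 further: 0% = DMSO vehicle median and 100% = reference compound median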
Starred values were filed as active, the others as inactive; ? = inconclusive; / = not tested or not shown. An excerpt weighted towards active compounds, which were near 2.3% of everything screened.

SMILES	YB-1 expression	ROS inducer
CC(=O)N1CCC(N(C(=O)Nc2ccccc2)C(C)C)CC1	/	-4
O=C(Oc1cccc(NC(=O)c2cccs2)c1)c1cccc(S(=O)(=O)N2CCOCC2)c1	/	47
C[C@@H]1CN([C@H](C)CO)C(=O)Cc2cc(NC(=O)CCCCCC(=O)Nc3ccccc3N)ccc2O[C@@H]1CN(C)Cc1ccncc1	-0.24	-1
O=C1c2ccccc2NC(c2ccccc2)N1N=C1CCCCCC1 (stereo not drawn)	-0.94	96*
C[C@H]1CN([C@@H](C)CO)C(=O)Cc2cc(NS(=O)(=O)c3ccc(F)cc3)ccc2O[C@H]1CN(C)S(=O)(=O)c1ccccc1	-0.51	106*
CCn1c(=O)cc(SCC(=O)NCCc2ccc(C)cc2)c2ccccc21	/	-10
CCOC(=O)CN(C1=NS(=O)(=O)c2ccccc21)c1ccccc1	/	4
C[C@@H]1CN([C@H](C)CO)C(=O)Cc2cc(NS(=O)(=O)c3ccccc3)ccc2O[C@H]1CN(C)S(=O)(=O)c1ccccc1	5.1*	1
COCCOC(=O)N1C(=O)[C@@]2(c3ccccc31)[C@H](C(N)=O)[C@H]1C(=O)O[C@H](c3ccccc3)[C@H](c3ccccc3)N1[C@@H]2c1ccc(OCCO)cc1	0.61	124*
C[C@@H]1CCCCO[C@@H](CN(C)S(=O)(=O)c2ccccc2)[C@@H](C)CN([C@H](C)CO)C(=O)c2cc(NS(=O)(=O)c3ccc(F)cc3)ccc2O1	-0.26	206*
O=C(NCc1ccccn1)c1cc2nc(-c3ccccc3)cc(-c3ccccc3)n2n1	/	141*
CC(C)OC(=O)CCN1C(=O)/C(=C/c2ccccc2)SC1=S	-0.09	36
C[C@H]1CN([C@@H](C)CO)C(=O)c2cccc(NS(C)(=O)=O)c2O[C@@H]1CN(C)Cc1ccc(-c2ccccc2)cc1	0.18	98*
C=CCNC(=O)[C@@H]1[C@H]2C(=O)O[C@H](c3ccccc3)[C@H](c3ccccc3)N2[C@H](c2ccccc2OCCO)[C@@]12C(=O)N(C(=O)OCCOC)c1ccc(C#CCCO)cc12	-0.21	37
COc1ccc([Si](C)(C)[C@@H]2[C@@H](CC(=O)N3Cc4ccccc4C[C@H]3CO)O[C@]3(C(=O)N(C)c4c(Br)cc(C)cc43)[C@H]2C)cc1	-0.081	22
COc1cc(O)c(C(=O)Cc2ccc(Cl)cc2)c(OC)c1	/	-9
CCOC(=O)c1n[nH]c2c1CCCC2	/	-9
C[C@@H]1CN([C@H](C)CO)C(=O)Cc2cc(NS(C)(=O)=O)ccc2O[C@@H]1CN(C)Cc1ccccc1	-0.1	-9
Cc1ccc(NC(=O)CSc2nnc(-c3cccnc3)n2-c2ccc(Br)cc2)cc1F	/	77*
COC(=O)c1ccc(C(=O)Nc2ccc3nc(C4CCCCC4)[nH]c3c2)cc1	/	-1
COc1ccc(S(=O)(=O)Nc2ccc3c(c2)C(=O)N([C@H](C)CO)C[C@H](C)[C@@H](CN(C)Cc2ccc(Oc4ccccc4)cc2)O3)cc1	14*	15
O=C1c2ccccc2NC(c2ccccc2)N1NS(=O)(=O)c1ccccc1 (stereo not drawn)	/	-9
Clc1ccc(C2=NN=C(N3CCCC3)SC2)cc1	-0.4	5
C[C@@H]1CCCCO[C@H](CN(C)S(=O)(=O)c2ccc(F)cc2)[C@@H](C)CN([C@H](C)CO)C(=O)c2cc(NS(=O)(=O)c3ccc(F)cc3)ccc2O1	0.099	37
Cc1ccc(/C=C2/Sc3ccc(C(=O)N4CCN(c5ccccc5F)CC4)cc3NC2=O)cc1	/	4
SMILES	YB-1 expression	ROS inducer
O=C(COc1ccccc1)Nc1ccc(I)cc1	/	9
Cc1noc(C)c1C(=O)N1CCc2sccc2C1c1ccc(C(F)(F)F)cc1 (stereo not drawn)	/	-3
N#Cc1c(-c2ccccc2Cl)c(C#N)c2nc3ccccc3n2c1N	/	70
O=C(CSc1nnc2ccc3ccccc3n12)NCC1CCCO1 (stereo not drawn)	/	10
C[C@H](CO)N1C[C@H](C)[C@H](CN(C)Cc2ccccc2)Oc2ccc(NC(=O)Nc3cccc4ccccc34)cc2CC1=O	0.13	3
O=C(CCCCCCC(=O)Nc1ccccc1O)N/N=C/c1c(F)c(F)c(F)c(F)c1F	-0.27	?
N#Cc1c(NC(=O)C(F)(F)F)sc2c1CCCC2	/	-2
C[C@H]1CN([C@@H](C)CO)C(=O)Cc2cc(N(C)C)ccc2O[C@@H]1CN(C)Cc1ccc(Oc2ccccc2)cc1	-0.47	135*
C[C@@H]1CCCCO[C@@H](CN(C)C(=O)Nc2ccccc2)[C@@H](C)CN([C@H](C)CO)C(=O)c2cc(NC(=O)c3ccncc3)ccc2O1	0.27	13
C[C@H](CO)N1C[C@H](C)[C@@H](CN(C)Cc2ccc(-c3ccccc3)cc2)Oc2ccc(NC(=O)Cc3ccccc3)cc2C1=O	-0.0095	274*
C=CCNC(=O)c1ccc2c(c1)N(Cc1cccc(Cl)c1)C(=O)c1ccccc1S2	/	3
COc1ccc(NC(=O)N(C)C[C@H]2Oc3ccc(NC(=O)Cc4ccccc4)cc3CC(=O)N([C@@H](C)CO)C[C@@H]2C)cc1	0.18	100*
C[C@H](CO)N1C[C@H](C)[C@H](CN(C)S(=O)(=O)c2ccccc2)Oc2c(NC(=O)c3cnccn3)cccc2C1=O	0.17	7
COC(=O)COc1ccc(NC(=O)c2ccc(OC)c([N+](=O)[O-])c2)cc1	/	118*
O=C(NCc1ccco1)c1cc(-c2ccc(Cl)cc2)oc1C(F)(F)F	/	-5
COC(=O)c1nn(-c2ccccc2)c(=O)c2c(N)sc(C)c12	/	1
COc1ccc(NC(=O)N(C)C[C@@H]2Oc3ccc(NC(=O)Cc4ccccc4)cc3CC(=O)N([C@@H](C)CO)C[C@@H]2C)cc1	-0.027	-7
C=CCOC(=O)[C@H]1[C@@H]2C(=O)O[C@@H](c3ccccc3)[C@@H](c3ccccc3)N2[C@@H](c2ccc(OCCOC(=O)[C@@H]3C[C@@H]4C(=O)NCC(=O)N4[C@@H]3c3ccc(O)cc3)cc2)[C@]12C(=O)Nc1ccc(I)cc12	-0.26	9
CC(C)CC1C(=O)N2CCC[C@H]2C2(O)O[C@](NC(=O)C3C=C4c5cccc6[nH]c(Br)c(c56)C[C@H]4N(C)C3)(C(C)C)C(=O)N12 (stereo partly drawn)	0.21	24
Cc1ccc(N=C2SCC(=O)N2C)cc1	/	-10
C=CCNC(=O)c1ccc2c(c1)C1C3CCC(C3)C1C(c1ccccc1)N2 (stereo not drawn)	/	15
C[C@H](CO)N1C[C@H](C)[C@H](CN(C)C(=O)Nc2ccc(F)cc2)Oc2ncc(-c3cccc(F)c3)cc2C1=O	-0.34	75
C[C@@H]1CN([C@@H](C)CO)C(=O)c2cccc(NC(=O)c3cnccn3)c2O[C@@H]1CN(C)Cc1ccc(Cl)c(Cl)c1	-0.18	4
COc1ccc(S(=O)(=O)N(C)C[C@@H]2Oc3ccc(NC(=O)Nc4ccc(F)cc4)cc3C(=O)N([C@H](C)CO)C[C@@H]2C)cc1	0.019	130*
C=C(C(=O)O)[C@@H]1CC[C@@]2(C)CC[C@@H](O)C(=C)C2C1 (stereo partly drawn)	3.6*	51
Cc1cc(C)c(OCC(=O)Nc2cccc(NC(=O)c3ccco3)c2)c(Br)c1	/	176*
O=C(NCc1cccc(Cl)c1)c1cnc2ccccn2c1=O	/	-1
